Screens: PubChem, Broad Institute
This is a sample that favours compounds with a hit; in the whole collection about 7.8% have one here.
NOMO-1 viab = STK33 inhibitor candidate reducing NOMO-1 cell viability. AID 2330. NOMO-1 AML viability, CellTiter-Glo luminescence, 72 h. inhibition, % (no concentration beside the values). 37,000 compounds, 7.5% hits; in the data active means inhibition above about 80%; inconclusive means no clear call, values can overlap the other calls
Hedgehog inh = blocks Sonic Hedgehog signaling. inhibition, % (no concentration beside the values). Shh-LIGHT2 Gli-luciferase reporter, 30 h. AID 2313. 22,000 compounds, 2.1% hits;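 active means mean inhibition across valid replicates above about 65%, limit read from the data; inconclusive means mean under the limit, yet half or more replicates past it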;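 further: pathway switched on by Shh-conditioned medium diluted 1 in 25 in low serum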
MITF inhib = blocks MITF activity; 37,000 compounds, 0.28% hits; TRPM1 promoter luciferase, luminescence, 24 h; AID 2240; inhibition, % (test concentration not listed); in the data active means inhibition above about 85%; inconclusive means no clear call, values can overlap the other calls; inactive means below about 68%;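 further: human melanocyte line stably carrying TRPM1 promoter luciferase reporter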
* hit, by the source's call; ? = inconclusive; · = no result shown.

SMILES | NOMO-1 viab | Hedgehog inh | MITF inhib
Cc1ccccc1NC1=NCC(C)(C)S1 | -3 | 23 | -22
CC1(C)C2CC(=O)[C@]3(C)C(CC[C@@]4(C)[C@H](c5ccoc5)OC(=O)[C@H]5O[C@]543)[C@@]2(C)C(=O)C[C@H]1O (stereo partly specified) | 17 | -13 | -12
O=C(O)C1C2CCC(O2)C1C(=O)NCCc1ccccc1 (stereo unspecified) | 69 | · | 32
CC(C)N(C(=O)CCl)c1ccccc1 | 111* | 71* | 14
CC(=O)NC1C(OC2OC(CC(O)C3OC(n4ccc(=O)[nH]c4=O)C(O)C3O)C(O)C(O)C2NC(=O)/C=C/CCCCCCCCCC(C)C)OC(CO)C(O)C1O (stereo unspecified) | 108* | 108* | 60
CCCSP(=O)(OCC)SCCC | -4 | -44 | 0
CCCN1CCc2cc(O)cc3c2[C@H]1Cc1ccc(O)c(O)c1-3 | 109* | 41 | -7
CN1CCN(c2ccc3ccccc3n2)CC1 | 11 | -12 | -17
CC(C)(O)c1cc(O)c2c(c1)CCC1C(C)(C(=O)O)CCCC21C (stereo unspecified) | -6 | -21 | 6
CC(C)N1C(=O)c2ccccc2NS1(=O)=O | 3 | -44 | -17
CCC12CCCN3CCC4(c5ccc(OC)c(O)c5N(C(C)=O)C4CC1)C32 (stereo unspecified) | 20 | -4 | -39
C[C@]12C=CC(=O)C=C1CC[C@@H]1C2CC[C@]2(C)C(=O)CCC12 (stereo partly specified) | 12 | -5 | -16
CCCN1CCc2cccc3c2[C@H]1Cc1ccc(O)c(O)c1-3 | 113* | 25 | 0
C[C@H]1OC(O[C@H]2[C@@H](O)CC(O[C@H]3[C@@H](O)C[C@H](O[C@H]4CC[C@]5(C)C6CC[C@]7(C)[C@@H](C8=CC(=O)OC8)[C@@H](O)C[C@]7(O)[C@@H]6CC[C@@H]5C4)O[C@@H]3C)O[C@@H]2C)C[C@H](O)C1O (stereo partly specified) | 107* | -4 | 23
COCc1cc(OC(=O)N(C)C)nc2c1c(-c1cccs1)nn2C | 18 | 19 | 0
Cc1nn(Cc2cccc(C(=O)Nc3ccc4oc(=O)cc(C(F)(F)F)c4c3)c2)c(C)c1Cl | 37 | · | 15
COc1ccc(C(=O)O[C@H]2CC[C@@]3(C)[C@@H]4CC[C@H]5[C@]6(O)C[C@H](O)[C@@]7(O)[C@@H](CN8C[C@@H](C)CC[C@H]8[C@@]7(C)O)[C@]6(O)C[C@@]53O[C@]24O)cc1OC | -7 | -20 | -10
CCCN[C@@H]1CCc2c(OC)cccc2[C@@H]1C | 8 | -17 | 5
O=C1NC(=O)N(c2ccccc2)C(=O)/C1=C/c1ccco1 | 136* | · | 3
C/C=C\C(C)=C\[C@H](C)C(=O)C[C@H](O)CC1CC(=O)NC(=O)C1 | 77 | 53 | 52
COc1cc2c(cc1OC)-c1c(oc3c4c(ccc3c1=O)OC(C(C)C)C4)CO2 (stereo unspecified) | 13 | -11 | -6
C[C@]12CC[C@H](O)C[C@H]1CC[C@@H]1[C@@H]2CC[C@]2(C)[C@@H](C3=CC(=O)OC3)CC[C@]12O | 120* | -20 | 40
O=c1c2ccccc2nc(C(F)(F)F)n1-c1ccccc1 | 4 | -3 | 1
O=c1c2ccccc2nc(CSc2ccccn2)n1-c1cccc(C(F)(F)F)c1 | 16 | · | 4
CC12CC[C@H]3C(CCC4(O)CC(O)CCC34O)C1(O)CCC2C1=CC(=O)OC1 (stereo partly specified) | 6 | -45 | -14
SMILES | NOMO-1 viab | Hedgehog inh | MITF inhib
COc1ccc2c3c1O[C@H]1[C@@H](O)CC=C4[C@@H](C2)N(C)CC[C@]431 | 13 | -37 | -8
COCc1cc(OC(=O)N(C)C)nc(-c2ccncc2)n1 | 22 | · | -21
CCOc1cc(CN2CCN(C(=O)COc3ccc(C)cc3)CC2)ccc1OC | 27 | 8 | -4
C[C@@]12C[C@@H](c3ccoc3)OC(=O)C1CC[C@]1(C)[C@H]2[C@H]2C=C[C@]1(O)C(=O)O2 (stereo partly specified) | 3 | -16 | -14
CC(=O)O[C@@H](c1nc2ccccc2c(=O)n1[C@@H]1C[C@@]2(OC1=O)c1ccccc1N1C(=O)[C@H](C)N(O)[C@@H]12)C(C)C | 84* | 14 | 15
CN1CCc2cc(O)cc3c2[C@H]1Cc1ccc(O)c(O)c1-3 | 105* | 31 | -18
COc1cc2c(cc1-c1cc3cc4ccoc4cc3oc1=O)OCO2 | 5 | -8 | 21
Cc1ccnc(NC(c2ccccc2[N+](=O)[O-])c2ccc3ccc(C)nc3c2O)c1 (stereo unspecified) | 124* | · | 57
CN1CCC2=C[C@H](O)[C@H]3OC(=O)c4cc5c(cc4[C@H]3[C@@H]21)OCO5 | 26 | -5 | 3
O=C(CCl)c1cc(Br)c(Br)s1 | 99* | -33 | 11
CNC(=O)O/N=C/C(C)(C)SC | 0 | -48 | 3
CC(CO)NC(=O)C1C=C2c3cccc4[nH]cc(c34)CC2N(C)C1 (stereo unspecified) | 15 | -24 | -11
COC(=O)CC1(CC(=O)OC)C(=O)N(C)C(=O)N(C)C1=O | -9 | · | -7
CCN(CC)P1(=O)OC(C)(C)CC1(C)O (stereo unspecified) | 12 | -18 | -11
O=C(CCCN1CCC2(CC1)C(=O)N(Cc1cccc(F)c1)CN2c1ccccc1)c1ccc(F)cc1 | 91* | ? | 76
CCCCC/C=C\C/C=C\C/C=C\C/C=C\CCCC(N)=O | 8 | -26 | 7
CC(=O)c1cccc(NC(=O)CSC2c3ccccc3-c3ccccc32)c1 | 38 | · | 5
C=C1[C@]23C(=O)O[C@@H](C)[C@]2(O)C(=O)O[C@@]1(C)[C@H](OC(C)=O)C1=C(C)[C@@]2(C=CC(=O)OC2(C)C)CCC13C (stereo partly specified) | 13 | 10 | -13
C[C@@H]1CCC/C=C/[C@H]2C[C@@H](O)C[C@@H]2[C@@H](O)/C=C\C(=O)O1 | 108* | 101* | 87*
C[C@@H]1O[C@@H](O[C@H]2C[C@@H](O)[C@]3(CO)[C@H]4[C@H](O)C[C@]5(C)[C@@H](C6=CC(=O)OC6)CC[C@]5(O)[C@@H]4CC[C@]3(O)C2)[C@H](O)[C@H](O)[C@H]1O | 119* | -70 | 41
COc1cc2c3c(c1OC)-c1c(ccc(O)c1O)CC3N(C)CC2 (stereo unspecified) | 35 | -10 | 0
CO[C@H]1C[C@H](OC2CCC3(C)C4CCC5(C)C(C6=CC(=O)OC6)CC(OC(C)=O)C5(O)C4CC[C@H]3C2)O[C@@H](C)[C@@H]1O (stereo partly specified) | 109* | -3 | 10
COC1=CC(=O)O[C@@H](/C=C/c2ccccc2)C1 | 34 | -66 | -52
CN1CCc2nc3sc(C(=O)C(C)(C)C)c(N)c3cc2C1 | 122* | ? | 41
